# Screening data deposited in PubChem BioAssay by National Center for Advancing Translational Sciences (NCATS).
# The list is not random: actives were taken first. Their share in the collection is about 13%.
# Cycloheximide cs – counter-screen for Shiga toxin inhibitors: cycloheximide protein synthesis inhibition; cell reporter, cycloheximide protein synthesis inhibition counterscreen; max response, %; 300,000 compounds, 12% hits; in the data active = max response mostly above about 13%, no sharp cut-off; inactive = mostly below about 14%; note: read at 38.3 µM for the half of the compounds with a filed dose; 0% is about no effect
# HCV inh – HCV inhibition. Huh7.5.1 HCVcc-Cre infection, luciferase reporter, 44 h. Potency, µM (titrated, usually from 41.8 µM), without a hit: top-dose activity change, negative = inhibition, hits mostly inhibitors. 340,000 compounds, 3.4% hits. AID 651820; active = well fitted inhibition curve with a large enough effect; inconclusive = small, poorly fitted or top-dose-only effect, or another doubt; inactive = no such curve, though single readings can be large or run the other way; note: potency is the fitted concentration of half-maximal effect; % is set by controls: 0 for no effect and ±100 for the full control effect
#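 Cells seeded at 1,000/well and cultured 4 h, then compounds added followed by HCVcc-Cre virus (~0.5 moi). After 44 h further culture, luciferase substrate was added, plates held 15 min at room temperature, and luminescence read for 15 sec.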
# Shiga inhibitor – inhibitors of Shiga toxin in Vero cells; 290,000 compounds, 9.2% hits; inhibition, % at 38.7 µM; Vero cells, Shiga toxin protein synthesis inhibition reporter; in the data active = inhibition mostly above about 28%, no sharp cut-off; inactive = mostly below about 43%; note: 0% is about no effect
# Lassa entry inh – blocks Lassa virus binding to or entry into cells | Lassa virus pseudotype entry inhibition, cell reporter | Potency, µM (highest dose often 37.9 µM), for the others: at the top dose activity change, negative = inhibition, usual class: inhibitors | AID 540256 | 300,000 compounds, 1.2% hits; calls by dose curve; tested in HEK293 cells; note: potency is the fitted concentration of half-maximal effect; % is set by controls: 0 for no effect and ±100 for the full control effect; nearly all actives have a fitted effect of over 50% in size
# FMDV inh – foot and mouth disease virus antiviral activity | FMDV antiviral cell-based qHTS | Potency, µM (doses to about 57.9 µM), inactives show top-dose activity change, negative = inhibition, hits mostly inhibitors | 410,000 compounds, 1.2% hits | AID 1159524; calls by dose curve; tested in HEK293T cells; note: read-out not given here; potency is the fitted concentration of half-maximal effect; % is set by controls: 0 for no effect and ±100 for the full control effect; nearly all actives have a fitted effect of over 45% in size
# Marburg entry inh – inhibitors of Marburg virus binding or cell entry; Potency, µM (titrated, usually from 37.8 µM), for the others: at the top dose activity change, negative = inhibition, most hits filed as inhibitors; Marburg virus pseudotyped entry inhibition, cell reporter; 300,000 compounds, 1.8% hits; calls by dose curve; tested in HEK293 cells; note: potency is the fitted concentration of half-maximal effect; % is set by controls: 0 for no effect and ±100 for the full control effect
# The depositor's hits bear a star; ? = inconclusive; · = no result shown; [ ] = dose if it differs, or a comment.
SMILES,Cycloheximide cs,HCV inh,Shiga inhibitor,Lassa entry inh,FMDV inh,Marburg entry inh
COc1ccccc1N/N=C/c1ccc2c(c1)OCO2,38.5*,1.9%,44.9,19.9%,41.0%,-16.2%
COc1ccc(C(=O)Cc2ccc(OC)c(OC)c2)c(OC)c1,12.0*,?,70.8,-3.5%,·,-29.3%
O=C(CS(=O)(=O)c1ccccc1)Nc1nc2ccccc2s1,25.2*,8.1%,22.5,·,-0.7%,·
CCCCNCCOCCSc1ccc(Cl)cc1,-2.0,7.94µM*,-6.0,-17.9%,-16.5%,?
O=C(O)Cn1cnc2ccccc2c1=O,-6.8,4.4%,-16.6,14.0%,·,0.8%
Cc1cc(OC(C)C(=O)Nc2ccncc2)ccc1Cl (stereo not drawn),-0.9,?,-12.3,·,?,·
COc1ccc(CCNC(=O)COC(=O)C23CC4CC(CC(C4)C2)C3)cc1,-5.6,-3.5%,-6.9,-26.4%,-24.8%,?
CC1CCCN(C(=O)C23CCC(C)(C(=O)C2)C3(C)C)C1 (stereo not drawn),-1.1,3.2%,10.9,?,18.9%,-3.6%
Cc1ccc(CNC(=O)CSc2nc3ccccc3[nH]2)cc1,14.6*,8.0%,13.8,·,3.2%,·
COc1ccc(OC)c(N2C(=O)CC(Cc3cc(C)cc(C)c3)C2=O)c1 (stereo not drawn),-2.4,3.55µM*,-0.4,6.5%,?,-2.3%
Cc1ccc(OCc2cc(C(=O)N3CCN(C4CCCCC4)CC3)no2)cc1C,52.2*,-26.0%,65.4*,·,-0.5%,·
CCCCCCN1C[C@H](n2cc(C3CC3)nn2)[C@@H](O)C[C@H]1c1ccc(Cl)cc1,·,·,·,15.8µM*,·,·
O=C1c2cc(F)ccc2-n2c1nc1ccccc1c2=O,3.8,2.51µM*,18.5,?,?,?
CC(=O)c1ccc2c(c1)Cc1cc(C(C)=O)ccc1-2,30.8*,-4.2%,133.5*,?,31.9%,-5.5%
c1ccc(-c2csc(NNC3=NCCCCC3)n2)cc1,38.9*,-14.6%,38.9,-2.0%,13.3%,?
CC(=O)Nc1ccc(S(=O)(=O)NCCOc2ccc(Cl)cc2C)cc1,7.6,-9.3%,12.8,0.4%,-12.6%,?
Cc1cc(C(=O)NC2CCCc3c2cnn3-c2cccc(C)c2C)n(C)n1 (stereo not drawn),-0.6,0.316µM*,-12.1,·,?,·
COc1ccc(N=Cc2c(O)ccc3ccccc23)cc1,11.7,23.4%,24.5,?,-17.4%,?
CCC(C)NC(=O)C1=CCN(S(=O)(=O)c2ccc(C)cc2)CC1 (stereo not drawn),-4.2,15.9%,-15.9,·,-2.6%,·
COc1cccc(/C(C)=N/N=C(\C)c2cccc(OC)c2)c1,34.4*,?,39.0*,·,44.8%,·
Cc1ccc2c(c1)N=C(c1ccc(F)cc1)CO2,40.8*,-0.2%,111.0*,3.6%,29.9%,?
Cn1c(N)c(C(=O)Nc2ccc3ccccc3c2)sc1=S,43.1*,?,57.0*,?,80.2%,?
O=S(Cc1ccc(Br)cc1)Cc1nnc(SCc2ccc(Br)cc2)n1-c1ccccc1 (stereo not drawn),-5.1,5.01µM*,-12.1,?,15.8µM*,?
CCOC(=O)c1cc(-c2ccccc2)n(CC(=O)Nc2ccc(OC)c(OC)c2)c1C,-1.9,-26.5%,18.9,5.8%,0.0%,-19.0%
O=C(Cc1ccccc1[N+](=O)[O-])N1CCN(c2ccccc2F)CC1,12.3*,13.9%,13.7,3.4%,1.1%,?
SMILES,Cycloheximide cs,HCV inh,Shiga inhibitor,Lassa entry inh,FMDV inh,Marburg entry inh
Cc1cc(N2CCN(S(=O)(=O)c3ccc(Br)cc3)CC2)n2ncnc2n1,-2.6,?,-3.2,-9.0%,-29.0%,-0.9%[46.1 µM]
COc1ccc(S(=O)(=O)N(CC(=O)NCc2ccccc2)c2ccc(C)cc2)cc1OC,·,·,·,26.4%[46.1 µM],17.8µM*,·
Cc1c(C(=O)OCC(=O)N2CCCC(C)C2)oc2ccccc12 (stereo not drawn),·,-0.3%,·,-28.0%,38.5%,?
CC(C)Cc1nnc(NC(=O)Nc2ccccc2)s1,46.3*,2.6%,57.5*,?,45.3%,?
O=c1c2ccccc2nc(COc2ccccc2)n1/N=C/c1ccc(O)cc1O,16.0*,?,93.9*,·,-14.8%,·
CC(C)Oc1ccc(/C(O)=C2/C(=O)C(=O)N(CCCn3ccnc3)C2c2cccnc2)cc1 (stereo not drawn),2.7,0.2%,-12.4,13.6%,-20.1%,0.7%
O=[N+]([O-])c1cnc2ccccc2c1,-4.0,20.1%,-4.9,-1.9%,14.6%,?
COC(=O)Cc1ccc(NC(=O)c2ccccc2Br)cc1,15.1*,9.8%,50.2,-10.1%,32.6%,?
COC(=O)[C@@]1(Cc2ccc(OC)cc2)[C@@H]2C(=CC(=O)[C@H]2CC(=O)C(=O)N(C)C)CN1C(=O)c1ccccc1,-4.9,12.6µM*,-18.5,?,25.1µM*,?
O=C(c1noc2c1CCc1ccccc1-2)N1CCOCC1,35.8*,-5.4%,42.6*,4.0%,64.7%,-2.4%
Cc1ccc(OC(=O)Nc2ccccc2)cc1,43.1*,12.8%,64.9*,-0.5%[46.1 µM],-6.3%,?
CC(C)(C)C(=O)Nc1nnc(COc2ccc(Cl)cc2)s1,25.1*,?,38.5*,2.9%,20.7%,8.8%
COc1ccc(CN2CC(=O)N(c3ccc(C)cc3)C2=S)cc1OC,-2.1,0.9%,-1.4,-8.2%,-24.7%,-4.7%
CCN1CCN(CCCNC(=O)c2cnn(-c3ccccc3)c2C2CCN(C(=O)OC(C)(C)C)CC2)CC1,·,·,·,-3.3%[46.1 µM],1.8%,·
O=C(Nc1cccnc1)c1ccc(Cl)c(S(=O)(=O)N2CCOCC2)c1,-5.2,-5.7%,-8.2,1.5%,42.6%,2.8%
CC(=O)c1cccc(NC(=O)c2noc3c2CCc2ccccc2-3)c1,34.8*,14.4%,65.9*,·,75.0%,·
COc1ccc(C2=NC(c3ccccc3)=Nc3ccc(C)cc3N2)cc1,·,·,·,0.4%[46.1 µM],-3.3%,-26.8%[46.1 µM]
O=C(CN(C1CCCCC1)S(=O)(=O)c1ccccc1)NCc1ccco1,9.6,-5.9%,7.0,-25.4%,·,-0.7%
COc1ccc(CC(=O)N2N=C(c3ccncc3)CC2(O)C(F)(F)F)cc1 (stereo not drawn),0.4,-10.6%,-9.8,·,-14.7%,·
C=CCn1c(CNC(=O)c2cccs2)n[nH]c1=S,-3.1,-8.3%,-7.8,?,-15.1%,?
Cc1ccnc(SCc2cc(=O)c(OC(=O)c3ccco3)co2)n1,-6.8,-0.4%,-13.6,27.9%,14.2%,-7.8%
COc1cccc2sc(N(C)c3ccccc3)nc12,61.5*,25.1µM*,86.2,?,-2.9%,?
Cc1c(C(=O)NCCCN2CCCC2=O)oc2c(Cl)cccc12,·,?,·,?,-5.9%,?
COc1ccc2oc(-c3ccc(C)c(NC(=O)CSc4ccc(Cl)cc4)c3)nc2c1,24.8*,-1.8%,64.9*,-18.9%[46.1 µM],42.7%,-27.4%[46.1 µM]
C[C@H]1CN([C@@H](C)CO)S(=O)(=O)c2ccc(Br)cc2O[C@@H]1CN(C)C(=O)Nc1ccc2c(c1)OCO2,·,·,·,·,3.4%,·
SMILES,Cycloheximide cs,HCV inh,Shiga inhibitor,Lassa entry inh,FMDV inh,Marburg entry inh
Cc1ccccc1NC(=O)Nc1csc2c1CCCC2,·,·,·,·,36.1%,-8.0%[46.1 µM]
CCOC(=O)N1CCN(/C=C(\C#N)c2nc3ccccc3s2)CC1,15.0*,?,81.5*,?,-4.5%,-5.3%
CCOC(=O)c1sc(=S)n(-c2ccc(OC)cc2)c1N,8.4,11.2%,6.5,1.1%,5.2%,17.5%[14.2 µM]
CCOC(=O)c1csc(CCNC(=O)c2ccccc2)n1,·,·,·,·,12.3%,·
Cc1cc(C)c2nc(NC(=O)c3ccc(S(=O)(=O)N4CCc5ccccc54)cc3)sc2c1,·,·,·,3.3%[46.1 µM],?,·
O=C(CCCN1CCC(O)(c2cccc(C(F)(F)F)c2)CC1)c1ccc(F)cc1,·,?,·,?,-19.8%,11.2µM*
O=C(CSc1cccc[n+]1[O-])N1CCCc2ccccc21,22.7*,5.3%,15.3,-1.3%,28.3%,22.5%[46.1 µM]
